RE007 growth inh – qHTS Assay for Inhibitors of the HIV-1 protein Vpr; S. pombe RE007 Vpr strain, BacTiter-Glo ATP luminescence, 24 h; Potency, µM (series often up to 92.2 µM), hits mostly inhibitors; hit rate 0.21% among 360,000; active means well fitted falling curve with a large enough effect; inconclusive means small, poorly fitted or top-dose-only effect; inactive means no such curve, though single readings can be large or run the other way; further: nearly all actives have a fitted effect of over 50% in size
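Fission yeast RE007 carrying one integrated HIV-1 vpr copy, seeded at OD 0.01 in PMG+AL medium with 23 nL pinned compound. Grown 24 h at 30 degrees; viability read by BacTiter-Glo luminescence after 5 min.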
LmPK inh – qHTS Assay for Inhibitors of Leishmania Mexicana Pyruvate Kinase (LmPK); hit rate 0.37% among 290,000; purified LmPK, Kinase-Glo ATP luminescence, 1 h; AID 1721, 2009; Q27686; Potency, µM (series often up to 57.5 µM), hits mostly inhibitors
Target sequence (Q27686 whole entry, looked up): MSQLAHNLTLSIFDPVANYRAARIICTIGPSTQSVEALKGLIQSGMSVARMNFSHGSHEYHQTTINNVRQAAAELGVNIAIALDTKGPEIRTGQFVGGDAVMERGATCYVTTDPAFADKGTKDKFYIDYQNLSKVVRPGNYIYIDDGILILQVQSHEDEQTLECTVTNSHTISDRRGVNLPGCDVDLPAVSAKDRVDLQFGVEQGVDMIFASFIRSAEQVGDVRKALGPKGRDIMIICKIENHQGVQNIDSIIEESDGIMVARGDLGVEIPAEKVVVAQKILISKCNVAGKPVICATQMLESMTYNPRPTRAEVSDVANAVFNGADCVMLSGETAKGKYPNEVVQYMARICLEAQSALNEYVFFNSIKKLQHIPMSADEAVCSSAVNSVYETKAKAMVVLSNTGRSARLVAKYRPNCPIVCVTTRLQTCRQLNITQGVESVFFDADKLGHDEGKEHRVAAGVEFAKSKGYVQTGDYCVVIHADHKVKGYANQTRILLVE
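In 50 mM imidazole pH 7.2 with 7 mM MgCl2, LmPK (0.1 nM) turned over PEP (0.5 mM) and ADP (0.1 mM) for 1 h at room temperature. Luciferase read-out of ATP.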
TbPYK inhibitor – qHTS of Trypanosoma Brucei Inhibitors. pyruvate kinase (Trypanosoma brucei), Q57TT1. TbPYK enzyme, Kinase-Glo Plus ATP luminescence, 45 min. Potency, µM (titrated, usually from 76.8 µM), hits mostly inhibitors. hit rate 0.12% among 410,000. AID 624173, 2012; further: nearly all actives have a fitted effect of over 50% in size
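Luminescent Kinase-Glo Plus end-point after 45 min room-temperature reaction of T. brucei pyruvate kinase started with 130 uM ADP (final). Buffer TEA 50 mM pH 7.2 with KCl, MgCl2, BSA, Tween-20; titration-based qHTS with fitted concentration-effect curves.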
NS1 inh – qHTS Assay for Inhibitors of Influenza NS1 Protein Function | Potency, µM (top dose mostly 46.1 µM) | hit rate 0.4% among 270,000 | AID 2326, 2010; calls by dose curve; further: actives are rising curves; nearly all actives have a fitted effect of over 50% in size
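OD600 was taken as the measure of yeast growth restored by compound in an NS1-expressing S. cerevisiae strain. Cells had been washed out of glucose medium and diluted 1:100 into galactose -URA medium, pH 6.0.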
A number is an active result; . = inactive; ? = inconclusive; / = no result shown; [ ] = dose if it differs, or a comment. Shown are actives, neighbours in structure and some others; about 0.77% of the full set was active somewhere. Unless noted, the call rests on the fitted dose curve; in most records, active means well fitted curve in the direction sought with a large enough effect; inconclusive means small, poorly fitted or top-dose-only effect, or another doubt; inactive means no such curve, though single readings can be large; an effect the other way counts as inactive or inconclusive.

SMILES	RE007 growth inh	LmPK inh	TbPYK inhibitor	NS1 inh
Nc1ccc(-c2nc3ccccc3s2)cn1	.	.	.	.
Cc1cccc(CNC(=O)c2ccc(NC(=O)N3CCSc4ccccc43)cc2)c1	/	/	.	/
O=C(OCn1ncc(Br)c(Br)c1=O)c1ccccc1Cl	6.3µM	.	.	.
COc1ccc(/C=C/C(=O)C2C(=O)C=C(C)OC2=O)cc1O (stereo not drawn)	.	16µM	.	.
Cc1ccc(C)c(Cn2c(=O)n(CCCCC(=O)NCc3ccc4c(c3)OCO4)c(=O)c3ccccc32)c1	/	/	.	/
CCCSc1ccc2nc(-c3ccccc3)cn2c1	?	6.3µM	?	.
COc1ccc(N2C(=O)CC(N3CCC(O)(c4ccc(Cl)cc4)CC3)C2=O)cc1 (stereo not drawn)	?	.	.	.
Cc1ccc(-c2cc(-c3ccc(Cl)cc3)c(C#N)c(N)n2)o1	.	.	?	.
CC(C)CN1C(=O)CC(Sc2ccccc2C(=O)O)C1=O (stereo not drawn)	.	.	.	.
OC(c1ccccc1)(c1nc(-c2cccc(C(F)(F)F)c2)cs1)C(F)(F)F (stereo not drawn)	28µM	/	.	/
N#Cc1ccc(NC(=O)Nc2ccccc2Br)c2n[nH]nc12	/	/	.	/
Cc1ccc(NC(=O)CC2SC3=NCCN3C2=O)cc1 (stereo not drawn)	5µM	.	.	.
Cc1nc(-c2coc3cc(O)c(C)cc3c2=O)cs1	.	7.1µM	.	.
COc1ccc(NC(=O)c2noc3c2CCC3)cc1	40µM	16µM	.	.
O=C(/C=C/c1ccc(Cl)cc1Cl)c1nc2ccccc2[nH]1	7.9µM	.	.	.
O=C(O)CCc1ccc(-c2ccccc2)n1CC(=O)Nc1ccccc1C(F)(F)F	/	/	.	/
CC(O)(c1cccc(F)c1)c1nc(-c2ccccc2)cs1 (stereo not drawn)	.	/	.	/
O=C(C1CCN(C2CC(=O)N(c3ccc(F)cc3)C2=O)CC1)N1CCOCC1 (stereo not drawn)	50µM	.	.	.
COc1cc(OC)cc(N2C(=O)CC(N3CCC(C(=O)N4CCCCC4)CC3)C2=O)c1 (stereo not drawn)	32µM	.	.	.
Oc1ccc([C@H]2CNCc3c2ccc(O)c3O)cc1O	/	/	3.2µM	/
Cc1ccc(CN(Cc2cccn2-c2nnc(N3CCCC3=O)s2)C(=O)Nc2cc(C)cc(C)c2)cc1	/	/	.	/
Cc1ccc(N2C(=O)CC(Sc3ccccc3C(=O)O)C2=O)c([N+](=O)[O-])c1 (stereo not drawn)	?	.	.	.
Cc1cc(C)nc(SCc2n[nH]c(=S)n2C)n1	.	.	?	.
C=CCNc1nnc(SC2CC(=O)N(c3ccc(OCCC)cc3)C2=O)s1 (stereo not drawn)	11µM	.	.	.
O=C(O)c1cccc(-c2csc(C(O)(c3ccccc3)C(F)(F)F)n2)c1 (stereo not drawn)	.	/	.	/
SMILES	RE007 growth inh	LmPK inh	TbPYK inhibitor	NS1 inh
COc1ccc(CNC(=O)c2oc3c(c2C)-c2nn(Cc4ccccc4Cl)cc2CC3)cc1	/	/	.	/
S=c1[nH]nc(Cc2ccccc2)n1-c1ccccc1	.	?	?	.
CCC(Nc1ccc(-c2nc(-c3cccnc3)no2)cc1[N+](=O)[O-])c1ccccc1 (stereo not drawn)	/	/	.	/
Clc1ccc(/C=C/c2nc3ccccc3[nH]2)c(Cl)c1	25µM	14µM	.	.
COc1ccc(OC)c2sc(N(Cc3cccnc3)C(=O)c3ccc(C(C)=O)cc3)nc12	/	/	.[15.4 µM]	/
Nc1nnc(SC2CC(=O)N(c3ccccc3)C2=O)s1 (stereo not drawn)	28µM	.	.	.
CN(C)C(=S)SSC(=S)N(C)C	3.2µM	.	4.5µM	.
NC(=O)c1ccc(N=Cc2ccc([N+](=O)[O-])s2)cc1	40µM	.	.	.
CCOC(=O)c1ccc(N2C(=O)C=CC2=O)cc1	5.6µM	.	32µM	.
O=C(Nc1nc2ccc(F)cc2s1)c1ccccn1	14µM	18µM	?	.
O=C1CC(c2nc3ccccc3n2Cc2c(F)cccc2Cl)CN1c1cccc(C(F)(F)F)c1 (stereo not drawn)	/	/	.	/
CC(=O)C(C(C)=O)c1c(Cl)c(O)c(O)c2c(C(=O)c3ccccc3)coc12	.	11µM	?	.
N#Cc1c[nH]n2c(NC3CCCCC3)c(-c3ccccc3F)nc12	/	/	.	/
Cc1ccc2c(c1)COc1c3ccc(C(=O)NCC4CC4)cc3nn1-2	.	.	.	.
Cc1cc(C)cc(N2C(=O)CC(Sc3ccccc3C(=O)O)C2=O)c1 (stereo not drawn)	11µM	.	.	.
Cc1ccc(C(=O)Nc2ccc(Cl)cn2)cc1	.	.	.	.
CCc1cccc(C)c1NC(=O)Cn1nnc(-c2nc(-c3ccccc3F)no2)c1N	/	/	.	/
CNC(=O)c1c(NC(=O)c2ccc(S(=O)(=O)N3CCCC(C)C3)cc2)sc2c1CCC2 (stereo not drawn)	/	/	.	/
CCOC(=O)CNC(=O)C(Cc1ccccc1)NC(=O)OCc1ccccc1 (stereo not drawn)	.	14µM	.	/
Cc1ccc(N2C(=O)CC(Sc3ccccc3C(=O)O)C2=O)cc1 (stereo not drawn)	10µM	.	.	.
CC(C)[C@@H](CO)NC(=O)c1ccc2c3n(nc2c1)-c1ccccc1CO3	.	14µM	.	.
CCCCSc1ccc2nc(-c3ccc(C#N)cc3)cn2c1	.	.	.	.
O=C(Nc1cc(Cl)cc(Cl)c1)c1ccc(F)c(S(=O)(=O)NC2CCCCC2)c1	/	/	.	/
CCc1[nH]c(=S)c(C#N)c2c1CCCC2	.	.	16µM	.
CCN(CC)C(=O)c1ccc(NC(=O)Nc2ccccc2F)cc1	13µM	?	?	/
SMILES	RE007 growth inh	LmPK inh	TbPYK inhibitor	NS1 inh
O=C(CC1SC2=NCCN2C1=O)Nc1ccccc1 (stereo not drawn)	.	.	.	.
O=C(Nc1cccc(F)c1)c1ccc2c(c1)N(Cc1ccccc1)C(=O)c1ccccc1S2(=O)=O	/	/	.	/
CCc1ccc(CN(Cc2cn[nH]c2-c2ccc(OC)cc2)C(=O)Nc2ccc(Br)cc2)cc1	/	/	.	/
O=C(Nc1ccc2nc(SCCOc3ccccc3Cl)sc2c1)c1cccs1	/	/	.	/
COc1ccc(NC(=O)CSc2oc(-c3cccs3)nc2S(=O)(=O)c2ccc(Br)cc2)c(OC)c1	/	/	.	/
O=C1CCCN1CCC1CCN(C2CC(=O)N(c3ccc(F)cc3)C2=O)CC1 (stereo not drawn)	32µM	.	.	.
Cc1cc(N2C(=O)CC(N3CCC(n4c(=O)[nH]c5ccccc54)CC3)C2=O)no1 (stereo not drawn)	?	.	.	.
Clc1ccc(/C=C/c2nc3ccccc3[nH]2)cc1	?	8.9µM	?	.
Cc1ccc(C2C3=C(CC(C)(C)CC3=O)Nc3[nH]c(=S)[nH]c(=O)c32)cc1 (stereo not drawn)	.	.	.	8.9µM
CCOC(=O)c1ccc(N2C(=O)CC(Sc3nnc(C)s3)C2=O)cc1 (stereo not drawn)	20µM	.	?	.
